# Screening data as filed in PubChem BioAssay.
# TROY NFkB inh: inhibitors of TROY-dependent NF-kB signaling | Q293 LMP1-TROYcd NF-kB luciferase reporter, 4 h | inhibition, % at 10 µM | actives 0.98% (n = 360,000) | AID 1347056;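 active = compounds whose plate-normalised and pattern-corrected inhibition of the luciferase reporter signal at the single screening dose is 50% or more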
# HSP90 refold inh: inhibitors of HSP90 luciferase refolding in rabbit reticulocyte lysate. luciferase refolding luminescence, 3 h. inhibition, % at 5.6 µM. actives 0.91% (n = 290,000);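 active = inhibition above the screen-wide mean plus 3 SD, computed separately per campaign, cut at about 16% in these data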;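 note: 0% = DMSO wells and 100% = 60 µM geldanamycin wells; inhibitors lower the luminescence because luciferase stays unfolded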
# TWEAK-Fn14 inh: inhibitors of TWEAK-Fn14 interaction signaling | TWEAK-stimulated Fn14 reporter cells, luciferase luminescence, 8 h | inhibition, % at 10 µM | actives 2% (n = 360,000) | AID 1159606; in the data active = inhibition above about 50%
# TRAIL sens C8: sensitizes caspase-8 expressing cells to TRAIL; inhibition (viability loss, TRAIL sensitization), % at 10 µM; actives 1% (n = 360,000); NB7+C8 cells + TRAIL, ATPlite viability luminescence;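 active = compounds causing at least 50% loss of cell viability in the single-dose screen, relative to plate controls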
# Platelet DG rel: modulates dense granule release in human platelets | actives 0.22% (n = 300,000) | inhibition, %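 (compounds screened at 7.5 µM in platelet-rich plasma)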 | AID 1663 | human platelet-rich plasma, SFLLRN dense granule ATP release, luminescence;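 active = mean replicate score, as percent of positive control, at or above 50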
# PPC-1+TRAIL kill: compounds killing PPC-1 cancer cells with TRAIL present (potentiator screen, no TRAIL-free arm) | cell killing (% activity), % at 4 µM or 5 µM | actives 0.41% (n = 220,000) | PPC-1 cells + TRAIL, ATPLite viability luminescence | AID 1443;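 active = cell killing above 50% in the first pass at 4 µM, then a duplicate retest at 5 µM averaging 50% or more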;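 note: plate controls were cells with TRAIL plus DMSO for no effect and medium-only wells lacking cells for full effect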
# Starred values were filed as active, the others as inactive; · = no result shown. An excerpt weighted towards active compounds, which were near 3.5% of everything screened.
SMILES,TROY NFkB inh,HSP90 refold inh,TWEAK-Fn14 inh,TRAIL sens C8,Platelet DG rel,PPC-1+TRAIL kill
CC1(C(=O)OCC(=O)NCCNC(=O)COC(=O)C2(C)CC2(Cl)Cl)CC1(Cl)Cl (stereo not given),-6,-2,-2,-18,16,·
CCOC(=O)C/C(C)=N\Nc1nc(-c2ccccc2)cs1,40,4,51*,-9,-59,18
CC(=O)NCN1CCN(CNC(C)=O)CC1,-1,0,74*,-6,-1,16
CNc1nc(-c2ccccn2)nnc1-c1ccccc1,1,1,4,-3,0,23
Cc1csc(NC(=O)CN2C(=O)C3CC=CCC3C2=O)n1 (stereo not given),·,-8,73*,-23,0,3
Cc1cc(C)cc(NC(=O)COC(=O)Cc2ccccc2F)c1,-6,·,75*,-9,·,·
Cc1c(C(=O)Nc2cccnc2)oc2ccc(Br)cc12,-70,-3,-16,50*,-1,·
COC(=O)c1ccccc1OCCOc1ccccc1C(=O)OC,2,-3,11,4,-2,13
CCCCOc1cccc(-c2cc(C(=O)NNC(=S)NCC)c3ccccc3n2)c1,-18,-2,-19,23,10,29
CN(C)CCn1nnc2c(=O)oc3ccccc3c21,11,-3,-4,-11,-11,20
COc1ccc(NC(=O)/C(Cl)=C(/Cl)S(=O)(=O)Cc2ccccc2)cn1,77*,5,101*,24,1,27
O=C(CN(Cc1cccs1)S(=O)(=O)c1ccc(S(=O)(=O)NC2CCCCC2)cc1)Nc1ccccc1,27,3,69*,-1,8,-5
CC(C)(C)OC(=O)N1CCc2onc(-c3ccc(-n4cc(C5=CCCCC5)nn4)cc3)c2C1=O,·,·,·,24,·,·
Cc1cccc(OCC(=O)Nc2nc3ccc([N+](=O)[O-])cc3s2)c1,59*,2,1,-17,0,16
O=C(NC1CCCCC1)c1ccc(S(=O)(=O)c2ccccc2Cl)c([N+](=O)[O-])c1,·,-1,·,·,1,-16
CN(C)c1ccc(/C=C/CNC[C@H]2O[C@@H](n3ccc(N)nc3=O)[C@H](O)[C@@H]2O)cc1,-21,·,24,1,·,·
COc1ccc(-c2c(C#N)c(N)nc3c2c(=O)n(C)c(=O)n3C)cc1,-3,6,-14,-2,-12,11
CC(=O)CCc1ccc(OCC(O)CNCCOc2ccc(C)cc2)cc1 (stereo not given),-5,0,12,-5,0,·
Cc1cc(NC(=O)c2ccc(S(=O)(=O)N3CCOCC3)cc2)nc2c1c(=O)oc1ccccc12,·,0,·,·,-5,5
COc1cc(SC#N)ccc1N=Cc1c(C)[nH]n(-c2ccc(C)c(C)c2)c1=O,30,14,24,80*,2,14
O=[N+]([O-])c1ccc(N2CCN(C(=S)NCc3ccc(Cl)cc3)CC2)cc1,36,-4,64*,19,27,24
O=C(COC(=O)c1ccccc1[N+](=O)[O-])c1ccc2c(c1)OCO2,78*,·,78*,4,-17,·
O=C(NCCN1CCOCC1)NC1(C(F)(F)F)Oc2ccc(Cl)cc2O1 (stereo not given),-121,-2,-76,52*,2,15
CCOC(=O)N1CCC(NC(=O)CN2C(=O)CSc3nc(C)cc(C)c32)CC1,-22,2,-11,6,26,7
Cc1ccc(C(=O)COC(=O)c2cccs2)cc1,59*,-4,43,40,15,15
SMILES,TROY NFkB inh,HSP90 refold inh,TWEAK-Fn14 inh,TRAIL sens C8,Platelet DG rel,PPC-1+TRAIL kill
Cc1ccc(NC(=S)c2nc3ccccc3[nH]2)c(C)c1,-11,2,10,73*,1,38
Cc1ccc(NC(=O)c2cc(S(=O)(=O)NCCC3=CCCCC3)ccc2F)cc1,35,1,57*,19,1,7
CC1(C)Cc2c(C#N)c(SCCOc3ccccc3)nc(N3CCOCC3)c2CO1,-3,0,53*,13,-4,-10
Cn1cnc([N+](=O)[O-])c1S(=O)(=O)Oc1cccc2ccccc12,74*,·,67*,43,·,·
O=C(Nc1nnc(Cc2ccccc2)s1)Nc1ccccc1F,-31,11,-30,9,-4,·
CCN(CC)CCCNc1oc(-c2cccc(Cl)c2)nc1C#N,0,2,-13,8,1,33
CCN1CCN(C(=S)c2ccc(-c3ccccc3)cc2)CC1,5,2,69*,-1,1,12
O=C(COc1ccccc1Cl)Nc1ccc(N2CCN(C(=O)c3ccccc3)CC2)cc1,44,-3,32,34,17,·
COc1ccc(C(=O)NC(=S)Nc2nc(C)c(C(=O)N(C)C)s2)cc1,-47,0,-21,14,-2,1
CCN=c1scc(C)n1/N=C/c1cc(Br)c(O)c(OC)c1,58*,-4,-26,22,4,-6
O=C(Nc1nc(-c2ccccc2)c(C(=O)c2ccccc2)s1)c1ccc(S(=O)(=O)N2CCCC2)cc1,35,2,72*,12,-34,14
OC[C@@H]1CN(Cc2ccc(-c3ccccc3)cc2)C[C@H](n2cnc3c(NC4CCC4)ncnc32)O1,36,·,59*,6,·,·
CCC1CN(C(=O)N2CCC(C(=O)NCc3cccc(F)c3)CC2)c2ccccc2O1 (stereo not given),-1,-6,-1,-1,9,·
C[C@H](CO)N1C[C@H](C)[C@H](CN(C)C(=O)C2CC2)OCc2cnnn2CCCC1=O,-10,·,-18,-12,·,·
Cc1cc(C(=O)CN2C(=O)C(=O)N(Cc3ccccc3)C2=O)c(C)n1-c1ccc2c(c1)OCCO2,22,-4,51*,0,2,18
O=C(Cn1ncc(Cl)c(Cl)c1=O)N1CCN(Cc2ccccc2)CC1,56*,-3,87*,-9,-2,19
Cc1ccc(C2=NN(C(=O)CCl)C(c3ccco3)C2)o1 (stereo not given),-2,-2,55*,92*,5,·
CC1CC2=C(C(=O)O1)C(c1ccc(Cl)cc1)Nc1ccccc1N2 (stereo not given),15,3,12,21,9,20
COc1ccc(S(=O)(=O)N2CCCc3ccccc32)cc1OC,60*,-4,56*,1,-1,6
Cc1ccc(-c2csc(NC(=O)C3=NN(c4ccccc4)C(=O)CC3)n2)cc1,17,2,55*,12,6,6
Cc1[nH]c2ccccc2c1/C=N/Nc1nc2ccccc2[nH]1,57*,2,95*,14,3,27
Cc1ccc(OCCCNCCO)c(Br)c1,20,0,53*,37,-1,7
COc1cccc(C=C(C(C)=O)C(=O)c2ccccc2)c1,14,·,51*,14,·,·
O=C1/C(=C/c2cccnc2)SC(=S)N1c1ccc(O)cc1,29,0,60*,2,-20,-2
